NPC1 promoter act = activates the NPC1 promoter. Huh7 NPC1 promoter luciferase reporter, 24 h. Potency, µM (series often up to 9.22 µM), for inactives: at the top dose activation, most hits filed as activators. 2.4% of 320,000 active; also: % of control where 0% means no effect; nearly all actives have a fitted effect of over 60% in size
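Stably transfected Huh7 (NPC1 promoter→luciferase), 1500 cells/well in Opti-MEM + 10% FBS, 2 h settle, then compound 24 h at 37 °C. Luminescence after 10 min with Amplite reagent.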
Luc counter = Kinase-Glo luciferase inhibition (counter-screen); Q27757; Kinase-Glo luciferase, ATP luminescence, 8 min; Potency, µM (titrated, usually from 38.3 µM), inactives show at the highest dose activity change, negative = inhibition, actives largely listed as inhibitors; 0.28% of 200,000 active; AID 1379; also: % is scaled to controls: 0 for no effect and ±100 for the full control effect; nearly all actives have a fitted effect of over 60% in size
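Substrate mix (final 50 mM imidazole pH 7.2, 50 mM KCl, 7 mM MgCl2, 10 uM ATP, 0.01% Tween 20, 0.05% BSA) plus pin-tool compound, then Kinase-Glo detection mix; 8 min ambient, luminescence read.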
Rab9 promoter act = activators of Rab9 promoter; Huh7 Rab9 promoter-luciferase reporter, luminescence, 24 h; Potency, µM (highest dose often 9.22 µM), for the others: top-dose activation, negative = inhibition, hits mostly activators; 2.8% of 320,000 active; AID 485297; also: % of control where 0% means no effect; nearly all actives have a fitted effect of over 60% in size
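Using Huh7 cells stably transfected with Rab9 promoter–luciferase, compounds were incubated 24 h at 37 °C, 5% CO2; luciferase luminescence was read 10 min after reagent addition.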
FLuc modulator = counter-screen for miR-21 project: firefly luciferase inhibitors or activators. Potency, µM (doses to about 57.5 µM), for inactives: at the highest dose activity change, negative = inhibition, hits mostly inhibitors. 6.9% of 360,000 active. purified FLuc, Km substrates, luminescence inhibition;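 also: plate controls were vehicle for no effect and reference inhibitor for full effect; nearly all actives have a fitted effect of over 55% in size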
Target sequence (P08659 whole entry, looked up): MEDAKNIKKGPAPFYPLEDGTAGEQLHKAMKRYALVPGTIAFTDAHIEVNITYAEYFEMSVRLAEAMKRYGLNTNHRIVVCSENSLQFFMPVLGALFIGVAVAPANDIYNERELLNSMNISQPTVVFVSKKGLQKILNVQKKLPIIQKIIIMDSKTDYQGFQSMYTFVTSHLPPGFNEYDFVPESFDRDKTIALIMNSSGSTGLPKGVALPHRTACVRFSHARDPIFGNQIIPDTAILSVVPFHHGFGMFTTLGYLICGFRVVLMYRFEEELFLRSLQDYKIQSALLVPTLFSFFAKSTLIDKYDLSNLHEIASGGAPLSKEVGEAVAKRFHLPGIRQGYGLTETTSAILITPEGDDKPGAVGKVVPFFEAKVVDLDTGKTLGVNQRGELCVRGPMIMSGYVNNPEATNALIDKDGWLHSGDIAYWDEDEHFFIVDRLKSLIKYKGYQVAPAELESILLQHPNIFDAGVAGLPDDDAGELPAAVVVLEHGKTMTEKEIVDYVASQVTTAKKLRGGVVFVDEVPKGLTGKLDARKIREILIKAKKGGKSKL
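Purified P. pyralis luciferase, 10 nM final, with Km-level 10 uM D-luciferin and 10 uM ATP in 50 mM Tris acetate pH 7.5, 10 mM Mg acetate, 0.01% Tween-20, 0.05% BSA; 6-point qHTS titration about 60 µM downward; luminescence read.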
ELG1 genotox = inducers of genotoxicity in HEK293T ELG1-luciferase cells; HEK293T ELG1-luciferase reporter, luminescence, 16 h; Potency, µM (highest dose often 46 µM), for inactives: top-dose activity change, positive = activation, hits mostly activators; 1.3% of 330,000 active; AID 504466; also: % of control where 0% means no effect; nearly all actives have a fitted effect of over 60% in size
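Luminescence read-out: rising ELG1-luciferase signal, reflecting elevated ELG1 protein under genetic stress, flags genotoxic compounds. Cells were treated for 16 hr at 37 °C before ONE-Glo detection.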
SMN2 splice enh = enhancers of SMN2 splice variant expression; 2.8% of 210,000 active; Potency, µM (titrated, usually from 46.1 µM), for inactives: at the top dose activity change, positive = activation, actives largely listed as activators; HEK293 SMN2-luciferase splicing reporter, luminescence, 30-36 h; also: % of control where 0% means no effect; nearly all actives have a fitted effect of over 55% in size
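HEK293 cells carry an SMN2 […]–luciferase reporter in which exon 7 inclusion puts luciferase in frame. Cells were plated 10-12 h before compound addition, then incubated 30-36 h at 37C. ONE-Glo luminescence was read; sodium butyrate at 4.5 mM final served as control.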
* = called active by the depositor; ? = inconclusive; / = no result given; ! = a repeat was not active; [ ] = dose if it differs, or a comment. Rows were chosen to be rich in hits. Some 7.5% of all compounds tested hit in one or more screens of this group. Calls follow the shape of the dose curve; as a rule, active = well fitted curve in the direction sought with a large enough effect; inconclusive = small, poorly fitted or top-dose-only effect, or another doubt; inactive = no such curve, though single readings can be large; an effect the other way counts as inactive or inconclusive. Potency is read from the fitted curve at half-maximal effect.

SMILES | NPC1 promoter act | Luc counter | Rab9 promoter act | FLuc modulator | ELG1 genotox | SMN2 splice enh
CC1CCc2sc(C(=O)NCc3ccccn3)cc2C1 (stereo unspecified) | 25% | / | ? | 19µM* | 18µM* | /
COc1cccc(C(=O)Nc2ccc(C3CC3(Cl)Cl)cc2)c1 (stereo unspecified) | 2.2µM* | -18% | 1.1µM* | 2.7µM* | ? | 13µM*
CCCCC(=O)Nc1ccc(C(=O)OCc2cc(=O)n3ccsc3n2)cc1 | / | / | / | -3% | / | /
Nc1nccc(/C=C/c2ccc(Cl)cc2)n1 | 1.8µM* | / | 2.2µM* | 6µM* | ? | /
Cc1[nH]n(-c2ccc(Cl)cc2)c(=O)c1/C=N/c1nnc(-c2ccccc2)s1 | -2% | ? | 0% | 19µM* | 6% | 19%
COc1ccc(NC(=O)c2cc3c(=O)n(Cc4ccco4)ccc3nc2C)cc1 | / | / | / | -6% | / | /
COc1ccccc1Nc1nc(-c2cccc(N3C(=O)c4ccccc4C3=O)c2)cs1 | -1% | 0% | -4% | 6.7µM* | 1% | 6%
COCc1c(C(=O)Nc2nc(C)cs2)oc2ccccc12 | -1% | -2% | 1% | ? | -1% | 15%
CSc1ccc(/C=C/C(=O)Nc2ccccc2)cc1 | 0.32µM* | 13µM* | 0.32µM* | 0.24µM* | -4% | 3.2µM*
CC(=O)Nc1ccccc1C(=O)C(=O)Nc1ccc(C)c(F)c1 | 3.5µM* | -3% | 1.8µM* | ? | ? | 6.3µM*
CN(C)c1ccc(-c2nc3ccccn3c2/N=C/c2ccc(Br)cc2)cc1 | ? | ? | ? | 0.6µM* | ? | 3.2µM*
Cn1c(SCc2ccc(C(=O)Nc3nccs3)cc2)nnc1-c1ccccc1 | 18% | -4% | 10% | 15µM* | -2% | -1%
COc1ccc2ccccc2c1/C=N/Nc1cccc(C(=O)O)c1 | 1.1µM* | / | 0.89µM* | 8.5µM* | ? | /
Nc1c(C(=O)NCc2ccccc2)nnn1Cc1cccc(Br)c1 | / | / | / | -7% | / | -5%
COc1cc(NC(=O)CCN2CCN(c3ccccc3)CC2)cc(OC)c1 | / | / | / | -3% | / | -5%
COc1cc(NC(=O)c2ccc(F)cc2)ccc1NC(=O)c1cc2ccccc2o1 | 0% | / | 0% | 3% | -10% | /
Cc1ccc(Nc2nc(COC(=O)COc3ccc(C=O)cc3)cs2)cc1 | ? | -1% | ? | 2.7µM* | ? | 35µM*
COc1ccc(-n2nc([N+](=O)[O-])c(=NCCCN3CCCC3=O)n2O)cc1 | ? | -3% | 1.6µM* | -2% | ? | 31%
O=C(NC1CCCC1)c1ccc2c(c1)N(Cc1ccc(C(F)(F)F)cc1)C(=O)c1ccccc1S2 | / | / | / | 6% | / | -15%
Cc1cccc(C(=O)Nc2sc3c(c2C(=O)NC(C)C)CCCC3)c1 | / | / | / | -7% | / | -1%
O=C(O)CSc1nc(-c2ccccc2)nc2c1oc1ccccc12 | 3% | -4% | -3% | 21µM* | 0% | -7%
O=C(Oc1cccc(-c2cnc3ccccc3n2)c1)c1ccco1 | ? | -1% | 3.2µM* | 24µM* | ? | 13µM*
COc1ccc(CCNC(=O)CCCN2C(=O)C(c3ccccc3)Oc3cccnc32)cc1OC (stereo unspecified) | -6% | / | -3% | 2% | -15% | /
CCOC(=O)c1c(/N=C/N(C)C)sc(/C=N/Nc2ccccc2)c1-c1ccccc1 | 5% | -4% | 0% | -4% | 2% | 3%
Cc1ccccc1Nc1c(-c2ccc(Cl)cc2)nc2c(C)cccn12 | / | / | / | 0% | / | -9%
SMILES | NPC1 promoter act | Luc counter | Rab9 promoter act | FLuc modulator | ELG1 genotox | SMN2 splice enh
Cc1cccc(N=Nc2cnc(N)s2)c1 | 3.2µM* | / | 3.2µM* | 6µM* | ? | /
COc1ccc(C(=O)NCC(=O)n2nc(C)cc2C)cc1OC | -2% | 3% | 2% | -2%[2.3 µM] | 1% | -1%
CCOC(=O)c1c(C)[nH]c(CCC(=O)Nc2c(C)cccc2CC)c1C | / | / | / | -7% | / | /
O=C(/C=C/c1ccc(-c2ccccc2)o1)c1ccccc1 | ? | -18% | 26% | 6.7µM* | ? | /
CO/N=C1\CN(c2nc3c(cc2F)c(=O)c(C(=O)O)cn3C2CC2)CC1CN (stereo unspecified) | / | -4% | / | / | / | -14%
Cc1ccccc1NC(=O)CSc1nc2ccccc2o1 | ? | -1% | ? | 3% | 4.1µM* | 7%
O=c1cc(O)c2sc3nc(C(F)(F)F)c4c(c3c2[nH]1)CCCCC4 | 1% | 1% | 3% | 19µM* | 4% | -13%
NC(=O)c1ccccc1NC(=O)Nc1cccc(Cl)c1Cl | 0% | 0% | -3% | -12% | 5% | 5%
N#C/C(=C\c1ccncc1)c1nc2ccccc2[nH]1 | 4% | -8% | -2% | ? | 0% | 17%
Cc1ccc2nc(-c3ccccc3)cc(C(=O)Nc3cccnc3)c2c1 | 0% | / | -2% | / | -3% | /
Cn1cc(Cl)c(C(=O)Nc2cccc(Cl)c2Cl)n1 | 18% | 1% | 26% | 0% | -1% | 56%
COc1cccc(NC(=O)CC(C)S(=O)(=O)c2ccc3c(c2)NC(=O)CO3)c1 (stereo unspecified) | / | / | / | -6% | / | /
C/C(=N\Nc1ccccn1)c1ccc(N2CCOCC2)cc1 | ? | 1% | 2.2µM* | 13µM* | ? | 14µM*
COC(=O)c1ccc(C#Cc2ccccc2)o1 | 19% | / | 17% | 17µM* | 14% | /
O=C(O)c1cc(N/N=C/c2ccc(N3CCOCC3)cc2)ccc1Cl | ? | / | ? | 0.6µM* | ? | /
N/C(=N\OC(=O)COc1ccccc1)c1cccnc1 | -5% | 1% | 2% | -1% | 0% | -11%
CCC(C)C(NC(=O)c1ccccc1NC(=O)c1ccc(C)cc1)C(=O)O (stereo unspecified) | 18% | / | -6% | ? | 10% | /
Cn1cccc1C(=O)/C(C#N)=C/c1ccc(F)cc1 | 2% | / | -4% | 6.7µM* | 1% | /
O=C1CN(C(=O)COc2ccc(Cl)cc2Cl)C(c2ccc(F)cc2)c2cc(F)ccc2N1 (stereo unspecified) | / | / | / | -8% | / | -16%
CC(C)c1c(C(=O)N/N=C/c2ccsc2)nnn1-c1nonc1N | -8% | / | -1% | 21µM* | 4% | /
Cc1ccccc1CNC(=O)c1ccc(CSc2nc3cccnc3n2Cc2ccccc2)cc1 | / | / | / | 1% | / | /
O=c1c(N2CCN(c3cccc(C(F)(F)F)c3)CC2)csc2ccccc12 | / | / | / | 0% | / | /
CCc1cccc(C)c1NC(=O)c1cc(S(=O)(=O)N(Cc2ccc(C(=O)OC)cc2)Cc2ccc(OC)c(OC)c2)ccc1F | / | / | / | 5% | / | /
Cn1cc(C(=O)NCCc2ccc(Cl)cc2)c(=O)c2cc(S(=O)(=O)N3CCOCC3)ccc21 | / | / | / | -1% | / | -3%

Source: PubChem
